Tested on: Vero E6 infected with SARS-CoV-2
Experiment: inhibition of SARS-CoV-2 cytopathic effect; higher = more antiviral protection, active = above 15
Settings: 48 h

Measured: inhibition of SARS-CoV-2 cytopathic effect

C[C@@H]1O[C@@H]1P(=O)(O)O
inactive: 1 nM 0.82% | 8.33 nM -0.13% | 100 nM -0.02% | 833.33 nM 0.37% | 10000 nM 0.09%

c1ccc2nc(C3=NCCN3)ccc2c1
inactive: 1 nM -1% | 8.33 nM 0.61% | 100 nM 2.25% | 833.33 nM 3.75% | 10000 nM 2.01%

CC(C)[C@]12O[C@H]1[C@@H]1O[C@]13[C@]1(O[C@H]1C[C@H]1C4=C(CC[C@@]13C)C(=O)OC4)[C@@H]2O [triptolide]
inactive: 1 nM -1.16% | 8.33 nM -2.32% | 100 nM -12.1% | 833.33 nM -9.06% | 10000 nM -8.11%

N#Cc1ccc(Oc2ccc3c(c2)COB3O)cc1 [crisaborole]
inactive: 1 nM 0.74% | 8.33 nM 0.97% | 100 nM 1.46% | 833.33 nM -0.75% | 10000 nM 4.65%

Oc1ccc(OCc2ccccc2)cc1 [monobenzone]
inactive: 1 nM -1.3% | 8.33 nM -1.35% | 100 nM -0.07% | 833.33 nM -0.61% | 10000 nM -2.93%

NC(=S)N/N=C/c1ncccc1N [triapine]
inactive: 1 nM 2.87% | 8.33 nM -0.48% | 100 nM 4.4% | 833.33 nM 3.25% | 10000 nM -6.06%

Cc1cccc(Nc2ccncc2S(=O)(=O)NC(=O)NC(C)C)c1 [torasemide]
inactive: 1 nM -0.3% | 8.33 nM -0.37% | 100 nM -0.51% | 833.33 nM -1.03% | 10000 nM -1.02%

C#C[C@]1(OC(C)=O)CC[C@H]2[C@@H]3CCC4=CC(=O)CC[C@@H]4[C@H]3CC[C@@]21C [norethindrone-acetate]
inactive: 1 nM 0.09% | 8.33 nM 0.03% | 100 nM -1.33% | 833.33 nM 0.02% | 10000 nM 1.02%

CS(=O)(=O)OCCCCOS(C)(=O)=O [busulfan]
inactive: 1 nM -2.94% | 8.33 nM -4.62% | 100 nM -3.55% | 833.33 nM -3.78% | 10000 nM -4.14%

COc1cc2c(NC3CCN(C)CC3)nc(N3CCCN(C)CC3)nc2cc1OCCOCCN(C)C
inactive: 1 nM -0.25% | 8.33 nM 0.8% | 100 nM -0.4% | 833.33 nM 2.99% | 10000 nM -3.09%

C[C@H](N/C(=N/C#N)Nc1cccc2ncccc12)c1ccccc1
inactive: 1 nM -1.75% | 8.33 nM -2.48% | 100 nM -3.44% | 833.33 nM 1.32% | 10000 nM 1.97%

Nc1nc2cc(-c3ccc4ncc(C(=O)N5CCOCC5)n4c3)ccc2o1
inactive: 1 nM 0.78% | 8.33 nM 5.87% | 100 nM 4.68% | 833.33 nM 3.05% | 10000 nM -2.33%

CCOC(=O)[C@@H](N)Cc1ccc(O)c(O)c1 [etilevodopa]
inactive: 1 nM 3.02% | 8.33 nM 1.51% | 100 nM 2.32% | 833.33 nM 0.72% | 10000 nM 0.9%

Cc1nc2n(c(=O)c1CCN1CCC(c3noc4cc(F)ccc34)CC1)CCCC2O (stereo not given) [paliperidone]
inactive: 1 nM -1.5% | 8.33 nM -3.74% | 100 nM -2.02% | 833.33 nM -3.59% | 10000 nM -4.1%

CCc1cc2c(cc1CC)CC(NC[C@H](O)c1ccc(O)c3[nH]c(=O)ccc13)C2 [indacaterol]
inactive: 1 nM -4.02% | 8.33 nM -0.7% | 100 nM -0.83% | 833.33 nM -1.99% | 10000 nM -2.01%

OC[C@H]1NCC[C@@H](O)[C@@H]1O [fagomine]
inactive: 1 nM -1.09% | 8.33 nM 1.34% | 100 nM 1.02% | 833.33 nM 2.42% | 10000 nM 0.75%

C[C@H](NC(=O)c1sccc1OCc1ccc(Cl)cc1)c1ccccc1
inactive: 1 nM -2.57% | 8.33 nM -2.87% | 100 nM -1.08% | 833.33 nM -1.14% | 10000 nM -0.53%

C/C(=N\NC(=O)[C@@H]1C(=O)NC[C@H]1c1ccccc1)c1cccc(Br)c1
inactive: 1 nM -1.05% | 8.33 nM 1.12% | 100 nM 1.69% | 833.33 nM -2.01% | 10000 nM -2.3%

O=C1CCCC(=O)C1C(=O)c1ccc(C(F)(F)F)cc1[N+](=O)[O-] [nitisinone]
inactive: 1 nM 0.39% | 8.33 nM 0.93% | 100 nM -0.21% | 833.33 nM 0.01% | 10000 nM -1.34%

Source: the supplement of paper PMC13380429
